AID inhibitor: Primary qHTS assay for inhibitors of Activation Induced Cytidine Deaminase (AID): AID signal. Single-stranded DNA cytosine deaminase (Homo sapiens), Q9GZX7. AID deamination FRET fluorescence, UDG-coupled, 4 h. Potency, µM (titrated, usually from 115 µM), actives largely listed as inhibitors. hit rate 0.32% among 91,000; also: nearly all actives have a fitted effect of over 25% in size
Target sequence (Q9GZX7 whole entry, looked up): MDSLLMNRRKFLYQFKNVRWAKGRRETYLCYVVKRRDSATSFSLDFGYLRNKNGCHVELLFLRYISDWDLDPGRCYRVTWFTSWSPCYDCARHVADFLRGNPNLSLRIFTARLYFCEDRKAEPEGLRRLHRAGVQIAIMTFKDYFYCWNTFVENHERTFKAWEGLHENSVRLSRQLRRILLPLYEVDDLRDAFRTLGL
UDG counterscr: Primary qHTS assay for inhibitors of Activation Induced Cytidine Deaminase (AID): UDG Counterscreen signal | hit rate 0.14% among 91,000 | Uracil-DNA glycosylase | Potency, µM (titrated, usually from 115 µM), inactives show at the highest dose activity change, negative = inhibition, actives largely listed as inhibitors | FRET deamination/UDG coupled assay, UDG read, 4 h; also: nearly all actives have a fitted effect of over 65% in size
Active calls of the source: *; i = inactive; u = inconclusive; ! = not active in a repeat; [ ] = another dose, or the depositor's remark. Only some compounds are listed: those with a hit (about 0.47% of all), similar ones and a draw of the others. Calls follow the shape of the dose curve; as a rule, active = well fitted curve in the direction sought with a large enough effect; inconclusive = small, poorly fitted or top-dose-only effect, or another doubt; inactive = no such curve, though single readings can be large; an effect the other way counts as inactive or inconclusive. % is scaled to controls: 0 for no effect and ±100 for the full control effect; potency is read from the fitted curve at half-maximal effect.

SMILES	AID inhibitor	UDG counterscr
O/N=C\c1ccc(OCc2ccccc2Cl)cc1	i	-5%
Cc1cccc(N2CCN(C(=O)CCS(=O)(=O)c3ccc4c(c3)CC(=O)N4C)CC2C)c1 (centres undefined)	i	79µM*
Cc1cccn2c(=O)c3cc(C(=O)NC(C)c4ccccc4)c(=N)n(CCOCCO)c3nc12 (centres undefined)	i	7%
O=[N+]([O-])c1cc(S(=O)(=O)Nc2ccc(Cl)cc2)ccc1N/N=C/c1ccccc1Br	i	-8%
CCOc1ccc(S(=O)(=O)Nc2nc3ccccc3nc2Nc2ccc(OC)cc2)cc1	u	-1%
CCCCN(CCCC)CC(O)Cn1cc(/C=C/C(=O)c2ccccc2)c2ccccc21 (centres undefined)	32µM*	-16%
Cc1ccc(/C=C/c2onc(C)c2S(=O)(=O)N2CCC(C(=O)N3CCC(N(C)C(C)C)CC3)CC2)cc1	45µM*	-20%
COc1cc(/C=C/C(=O)c2ccc(C3CCCCC3)cc2)cc(Br)c1O	i	1%
Cc1cc(C)c2cc(C(=O)OCc3ccc(C(=O)N4CCCC4)cc3)[nH]c2c1	i	-7%
O=C(O)C1(c2ccc(Br)cc2)CCC1	i	1%
CCN(CC)S(=O)(=O)c1ccc(C)c(NC(=S)N(c2ccccc2)C(C)C)c1	i	9%
Oc1ccc(NCc2ccc(OCc3ccccc3Cl)cc2)cc1	35µM*	79µM*
CCN(CC)C(=O)c1sc(NC(=O)c2nc3ncccn3n2)c(C(=O)OC)c1C	i	-16%[57.5 µM]
N#Cc1nc(-c2ccccc2)oc1NCCCN1CCOCC1	i	0%
O=S1(=O)c2ccccc2N(Cc2ccc(F)cc2)c2ccccc21	u	-17%
Cc1ccc(C)c(N2CCN(CCCNC(=O)c3cnn(-c4ccc(F)cc4)c3C3CCN(C(=O)OC(C)(C)C)CC3)CC2)c1	28µM*	-28%
COc1ccc2c(C)c(CCC(=O)NCc3ccc(S(N)(=O)=O)cc3)c(=O)oc2c1	i	1%
CCn1cc2nc(SCc3cccc(Cl)c3)n(Cc3ccc(C)cc3)c(=O)c2n1	i	-16%
COc1ccc(-c2noc(CSc3nnc(-c4ccccc4)n3C)n2)cc1	i	-24%
CCOP(=O)(OCC)c1nc(-c2ccccc2)oc1N(C)C	i	-7%
O=C(NCc1cccs1)c1ccc(CSc2nc3ccncc3n2Cc2ccccc2F)cc1	79µM*	5%
CCN(CC)C(=O)CSc1nc(-c2ccc(C)cc2)nc2c1Cc1c(CO)cnc(C)c1O2	45µM*	5%
CC(=O)c1c(C)[nH]c(C(=O)c2cc3cc(Cl)ccc3o2)c1C	i	-3%
CS(=O)(=O)Cc1ccc(CNCc2ccccc2Cl)cc1	i	16µM*
COc1ccc(C(=O)Oc2cccc(C)c2C)cc1I	i	-3%
SMILES	AID inhibitor	UDG counterscr
CC(C)N(CCNC(=O)C(c1ccccc1)c1ccccc1)C(C)C	i	-1%
CCC(C)Cn1c(/C=C/c2ccccc2)nc2ccccc21 (centres undefined)	u	79µM*
CC(C)Oc1ccc(C(=O)NCCc2csc(-c3cccc(F)c3)n2)cc1	45µM*	0%
CCc1ccccc1N1CC(c2nc3ccccc3n2CCC2CCCCC2)CC1=O (centres undefined)	u	79µM*
O=Cc1cc(Cc2ccccc2Cl)cc(Br)c1O	35µM*	-14%
CN1C(=O)C2(C(C#N)=C(N)N(c3ccccc3)C3=C2C(=O)OC3)c2ccccc21 (centres undefined)	i	0%
Cc1cc(-c2ccc(C)c(S(=O)(=O)N3CCCC(C)C3)c2)on1 (centres undefined)	25µM*	12%
CCOc1ccc(C(=O)c2cn(CC(=O)Nc3ccc4c(c3)OCO4)c3ccc(OCC)cc3c2=O)cc1	i	4%
O=C(c1cc2ccccc2[nH]1)N(Cc1cccc(Br)c1)C1CC1	i	-9%
Cc1ccc(S(=O)(=O)N2CCn3cccc3C2c2ccccc2)cc1 (centres undefined)	i	89µM*
Cc1cccc(Cn2c(SCC(N)=O)nc3c2c(=O)n(C)c(=O)n3C)c1	i	-2%
O=c1[nH]c(SCc2ccc([N+](=O)[O-])cc2)nc2c1CCCC2	i	u
C/C(=N/O)c1cc2cc(Cl)ccc2oc1=O	i	-3%
CC(C)c1cccc(N/C=C/C(=O)c2ccc(Br)cc2)c1	i	5%
CC(C)(C)OC(=O)N1CCC(c2c(C(=O)N3CCN(c4ccccc4F)CC3)cnn2-c2ccccc2Cl)CC1	50µM*	u
